The nature of assay [1]: AP1 Signaling Pathway (AID 357). Also: % is scaled to controls: 0 for no effect and ±100 for the full control effect. Conditions: ME-180 AP-1-bla reporter, EGF-induced, beta-lactamase ratio, 5 h; at 17.2 µM (top of the series) unless noted. Summed up: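 ME-180 cells with beta-lactamase reporter under AP-1 response element, stimulated with EC50 EGF; compounds tested in titration series, 5 h at 37 °C. CCF4 substrate added 2.5 h at room temperature; 460/530 nm emission ratio gave %activity and AC50.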

A short description of assay [2]: NFAT Signaling Pathway (AID 444).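 Also: carbachol stimulus at about its EC50 of 1 µM final; % is scaled to controls: 0 for no effect and ±100 for the full control effect.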 Conditions: Jurkat NFAT-bla M1, carbachol, beta-lactamase ratio, 5 h; at 17.2 µM (top of the series) unless noted. Summed up:
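Jurkat cells carrying an NFAT-driven β-lactamase reporter and co-transfected muscarinic M1 receptor were treated with compound plus carbachol (1 uM final, an EC50 level) for 5 h at 37 °C. CCF4 loading followed for 1 h at RT; 460/530 nm ratio gave %activity.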

Assay [3] in a line: Stat Signaling Pathway (AID 446).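 Also: ME-180 cervical cancer cells given 40 pM IL-6 alongside compound; SIE-controlled beta-lactamase reporter measured as 460/530 nm FRET emission ratio; % is scaled to controls: 0 for no effect and ±100 for the full control effect.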 As to conditions: ME-180 (cervical carcinoma) SIE beta-lactamase reporter, IL-6 stimulated, 5 h; at 17.2 µM (top of the series) unless noted. Put shortly: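 IL-6/STAT signaling read in ME-180 cells via an SIE beta-lactamase reporter. Stimulus was 40 pM IL-6 (its AC50) for 5 hrs, so both activation and inhibition register.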
Assay [4] concerns the target Glucocorticoid receptor (Homo sapiens) (UniProt P04150). Description: GR-GFP Redistribution (AID 450;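 active = compounds whose dose series gives a full or clear partial fitted curve of increased nuclear translocation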; also: potency is read from the fitted curve at half-maximal effect).

This passage reports activity change, negative = inhibition, activity, negative = inhibition and Potency results from PubChem BioAssay (NCATS).

Each structure is given as a SMILES string. Unmarked numbers belong to inactive results. Records with an inconclusive call do not appear. The source made the active and inactive calls. Unless noted, calls follow the shape of the dose curve; as a rule, active = well fitted curve in either direction with a large enough effect (not every such curve was filed as active); inconclusive = small, poorly fitted or top-dose-only effect, or another doubt; inactive = flat fitted curve, though single readings scatter.

Glucocorticoid receptor (Homo sapiens), sequence (P04150 whole entry, looked up): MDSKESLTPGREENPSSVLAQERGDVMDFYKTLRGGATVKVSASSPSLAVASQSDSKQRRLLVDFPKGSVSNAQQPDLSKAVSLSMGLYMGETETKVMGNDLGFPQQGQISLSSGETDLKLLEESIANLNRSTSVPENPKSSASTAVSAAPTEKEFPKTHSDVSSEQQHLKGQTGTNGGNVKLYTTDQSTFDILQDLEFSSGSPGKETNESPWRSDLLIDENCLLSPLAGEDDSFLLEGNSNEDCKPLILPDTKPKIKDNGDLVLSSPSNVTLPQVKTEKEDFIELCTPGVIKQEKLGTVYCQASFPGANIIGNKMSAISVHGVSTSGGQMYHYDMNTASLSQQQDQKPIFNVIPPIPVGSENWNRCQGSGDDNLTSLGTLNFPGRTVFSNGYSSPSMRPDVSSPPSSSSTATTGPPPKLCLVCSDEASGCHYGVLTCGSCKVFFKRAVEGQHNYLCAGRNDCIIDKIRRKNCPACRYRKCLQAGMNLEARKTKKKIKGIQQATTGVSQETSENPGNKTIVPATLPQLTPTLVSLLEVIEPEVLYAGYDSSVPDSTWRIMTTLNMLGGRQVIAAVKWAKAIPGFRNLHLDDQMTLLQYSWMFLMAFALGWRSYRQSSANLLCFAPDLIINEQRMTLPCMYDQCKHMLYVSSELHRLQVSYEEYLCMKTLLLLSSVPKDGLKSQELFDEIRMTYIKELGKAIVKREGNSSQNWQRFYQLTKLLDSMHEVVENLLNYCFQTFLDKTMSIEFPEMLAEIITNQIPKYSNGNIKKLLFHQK

`CC(=O)OCC(=O)[C@@]1(O)CC[C@H]2[C@@H]3CCC4=CC(=O)C=C[C@]4(C)[C@@]3(Cl)[C@@H](Cl)C[C@@]21C`: the activity change, negative = inhibition in assay [1] is 11.8%; in assay [2] it was -9%. The activity, negative = inhibition in assay [3] is -0.258%. In addition, in assay [4], the Potency was 0.0078 µM (active).
For `Cc1c(C)[n+](=O)c2c(n1[O-])CCC2`, in that order: 0.615%, -5.07%, -0.102% and more than 20.6 µM.
For `O=S(=O)(c1ccc2ccccc2c1)N(CC(O)CN1CCOCC1)c1ccccc1` (stereo not given), in that order: -11.7%, 4.35%, -7.59% and more than 20.6 µM.
For `Cc1c(OCc2ccccc2)c(=O)ccn1Cc1ccccc1`, in that order: -8.27%, -0.234%, 1.99% and more than 20.6 µM.
As to `CCCOc1cccc(-c2nnc(N)s2)c1`, the activity change, negative = inhibition was -15.9% in assay [1] and -11.9% in assay [2]. Moreover, the activity, negative = inhibition in assay [3] is -2.76%. Moreover, the Potency in assay [4] is more than 20.6 µM.
Consider `Cc1cc(C(=O)O)c(CSc2ncn[nH]2)o1`, for which the activity change, negative = inhibition in assay [1] was 12.5%; in assay [2] it was 19.7%. In assay [3], the activity, negative = inhibition is 8.82%. Further, in assay [4], the Potency is more than 20.6 µM.
For `COc1cccc(/C(O)=C2\C(=O)C(=O)N(c3ccccn3)C2c2ccccc2OC)c1` (stereo not given), in that order: -8.01%, 11.4%, 1.49% and more than 20.6 µM.
For `CCOC(=O)COn1c(=O)c(-c2ccc(OC)c(OC)c2)[n+]([O-])c2ccccc21`, in that order: -0.29%, -6.08%, 4.19% and more than 20.6 µM.
For `Cc1cc(C)nc(N(C#N)CC(=O)N(c2ccccc2)C(C)C)n1`, in that order: -11%, 4.64%, 7.49% and more than 20.6 µM.
On to `CCOc1nc(Oc2cccc(C(=O)O)c2)nc(Oc2cccc(C(=O)O)c2)n1`, for which the activity change, negative = inhibition in assay [1] is 29.4%; in assay [2], 0.693%. The activity, negative = inhibition in assay [3] is 8.24%. The Potency in assay [4] was more than 20.6 µM.
For `O=C(NCc1ccco1)c1ccc(=O)[nH]n1`, in that order: -6.2%, -1.91%, -5.82% and more than 20.6 µM.
For `CN(C)c1cccc2c(S(=O)(=O)N3CCOCC3)cccc12`, in that order: -2.48%, -4.98%, 7.43% and more than 20.6 µM.
As for `COc1ccccc1-n1c(N)c(C(=O)NCC2CCCO2)c2nc3ccccc3nc21` (stereo not given), the activity change, negative = inhibition was 19.4% in assay [1] and 21.4% in assay [2]. Also, the activity, negative = inhibition in assay [3] is -0.0521%. In assay [4], the Potency was more than 20.6 µM.
`COc1cc(C(=O)Nc2nccs2)cc(OC)c1OC`: the figures for the activity change, negative = inhibition in assay [1] and in assay [2] were 12.8% and -2.54%, respectively. In addition, the activity, negative = inhibition in assay [3] was -9.15%. Moreover, the Potency in assay [4] is more than 20.6 µM.
With `COc1ccccc1-n1c(=O)c2c3c(sc2n2c(SC(C)C)nnc12)CCC3`, the activity change, negative = inhibition in assay [1] was -5.57%; in assay [2] it was -27.1%. In addition, the activity, negative = inhibition in assay [3] was 10.5%. In addition, the Potency in assay [4] is more than 20.6 µM.
Regarding `Nc1ccc2ncccc2c1N`, the activity change, negative = inhibition was 5.69% in assay [1] and -85.4% (active) in assay [2]. Besides, in assay [3], the activity, negative = inhibition is -11.2%. Moreover, the Potency in assay [4] was more than 20.6 µM.
For `CCCc1cc(=O)oc2c(C)c(O)c(CN3CCCCC3)cc12`, in that order: 6.18%, 19.5%, 10.7% and more than 20.6 µM.
For the compound `O=P(O)(c1ccccc1)c1ccccc1O`, the activity change, negative = inhibition in assay [1] was 6.62%; in assay [2], 7.27%. Moreover, in assay [3], the activity, negative = inhibition was 8.28%. Also, in assay [4], the Potency is more than 20.6 µM.
For `N#Cc1c(N)sc(=S)c2c1CCCCC2`, in that order: 10.8%, -12.9%, -20.4% and more than 20.6 µM.
With `CCNC(=O)Nn1c(C)nnc1C`, the activity change, negative = inhibition is 15.4% in assay [1] and -5.86% in assay [2]. The activity, negative = inhibition in assay [3] was 6.6%. The Potency in assay [4] was more than 20.6 µM.
Consider `O=C(CNC1C(=O)Nc2ccccc21)Sc1ccccc1` (stereo not given), for which the activity change, negative = inhibition in assay [1] was -0.11%; in assay [2] it was -10.4%. Also, in assay [3], the activity, negative = inhibition is 9.1%. Also, the Potency in assay [4] was more than 20.6 µM.
As to `Cc1ccc(S(=O)(=O)NCC(=O)OCN2C(=O)c3ccccc3C2=O)cc1`, the activity change, negative = inhibition in assay [1] is 2.06%; in assay [2] it was -25.1%. Also, the activity, negative = inhibition in assay [3] was 9.1%. Besides, the Potency in assay [4] is more than 20.6 µM.
With `CCOC(=O)C1=C(C)NC(=O)C1CC(=O)Nc1ccccc1` (stereo not given), the results for the activity change, negative = inhibition in assay [1] and in assay [2] were -1.66% and 25.9%, respectively. The activity, negative = inhibition in assay [3] was 3.03%. For the same compound, the Potency in assay [4] was more than 20.6 µM.
Regarding `C=CCN(C)CCCNC(=O)/C=N/O`, the activity change, negative = inhibition in assay [1] was -0.81%; in assay [2] it was 2.2%. In addition, the activity, negative = inhibition in assay [3] was 3.74%. For the same compound, the Potency in assay [4] is more than 20.6 µM.
Turning to `CC1(C)CC(=O)C2=C(C1)N(Cc1ccco1)C(=O)C2(NC(=O)c1cccnc1)C(F)(F)F` (stereo not given), the activity change, negative = inhibition in assay [1] was -3.2%; in assay [2] it was -3.77%. For the same compound, the activity, negative = inhibition in assay [3] is -9.45%. In assay [4], the Potency is more than 20.6 µM.
